Laboratory results as given in PubChem BioAssay AID2289 (National Center for Advancing Translational Sciences (NCATS), 2010).
Hit rate of the full screen: of about 340,000 compounds, about 3,300 (0.97%) were called active. Another 9% or so got no clear call; they are omitted. Calls come from the whole dose curve; as a rule, active = well fitted inhibition curve with a large enough effect; inconclusive = small, poorly fitted or top-dose-only effect, or effect the other way; inactive = flat fitted curve, though single readings scatter. The list shows a part of the results.

test: qHTS Assay for Modulators of miRNAs and/or Inhibitors of miR-21; conditions: HeLa miR-21-FLuc reporter, luciferase luminescence, 48 h; actives lower the signal; note: nearly all actives have a fitted effect of over 55% in size
How it was run: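 Luminescence from a firefly luciferase reporter carrying a miR-21 binding site downstream, stably expressed under a CMV promoter in HeLa cells that make miR-21 endogenously, reports miRNA modulation after 48 h compound exposure up to approximately 40uM final.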
Potency is the fitted concentration of half-maximal effect.

Potency, active:
CC1CCC/C(=C\Nc2ccc(C(=O)O)cc2)C1=O (stereo not drawn) 0.585 µM, COc1ccc(/C=C/C=C2\NC(=S)NC2=O)cc1 14.7 µM, C=CCNc1ncnc2c1cnn2-c1ccc(Cl)cc1 0.329 µM, CNc1oc(/C=C/c2ccccc2)nc1C#N 3.29 µM, CNC(=O)c1sc2nc(-c3ccc(OC)cc3)cn2c1C 0.736 µM, COc1cccc(C(=O)/C=C/Nc2ccc(NC(C)=O)cc2)c1 11.7 µM, Oc1ccc(NC(=S)N=Nc2c(O)[nH]c3ccccc23)cc1 11.7 µM, O=C(Nc1ccc(Cl)cc1)c1ccc(-c2ccccn2)s1 0.736 µM, NC(=O)c1ccccc1NC(=O)c1ccc(-c2ccc(Br)cc2)o1 1.17 µM, Brc1ccccc1/C=N/Nc1ccc2ccccc2n1 1.17 µM, COc1cccc(CN=C2Nc3ccccc3CS2)c1 4.65 µM, O=C1/C(=C\Nc2ccc(Cl)cc2)CCN1c1ncccn1 1.31 µM, BrC(=C\c1ccccc1)/C=N/Nc1nc2ccccc2[nH]1 16.5 µM, COc1ccc(NC(=O)c2noc3c2CCCC3)cc1Cl 0.369 µM, O=C(CSc1ccccc1)NCCc1ccccc1 14.7 µM, CC(=O)c1ccc(NC(=O)/C(Cl)=C/c2ccccc2)cc1 5.21 µM, Cc1cccc(Nc2n[nH]c(C)c2[N+](=O)[O-])c1 0.736 µM, Fc1ccc(CSc2ccc(-c3ccco3)nn2)cc1 8.26 µM, Cc1cccc2nc(=S)n(C(=O)c3ccco3)n12 0.521 µM, CCCC(=O)Nc1ccc2oc(-c3ccc(O)c(Br)c3)nc2c1 0.927 µM, CSc1ccc(NC(=O)NCc2ccccc2)cc1 9.27 µM, CCc1ccc(C(=O)N/N=C(\C)c2ccncc2)s1 20.7 µM, CCn1c(C)cc(C=C2C(=O)c3ccccc3C2=O)c1C 13.1 µM, COc1ccc(Nc2nc(N)nc(CSc3nnc(C)s3)n2)cc1 18.5 µM, Cc1ccc2c(c1)c1ncnc(N3CCC4(CC3)OCCO4)c1n2C 7.36 µM, Cc1nc(C)c(-c2ccc(SCc3ccccc3F)nn2)s1 14.7 µM, COCCCNC(=O)COc1ccc(Br)cc1Cl 10.4 µM, Cc1scc(C(=O)N/N=C/c2ccc(Cl)s2)c1C 1.65 µM
